Measurements taken from PubChem BioAssay (Tox21).
Inconclusive results are not listed. Entries that show only a call come without a potency. Calls of active or inactive are those of the source. Calls come from the whole dose curve; as a rule, active = well fitted inhibition curve with a large enough effect in the repeat runs; inconclusive = weak or mixed curves; inactive = no such curve, though single readings can be large or run the other way.

target: Cytochrome P450 1A2 (Homo sapiens) (UniProt P05177); test: Cytochrome P450 Family 1 Subfamily A Member 2 (CYP1A2) small molecule antagonists: luciferase reporter qHTS assay (AID 1671199); details: P450-Glo CYP1A2 enzyme, luciferin luminescence, 1 h; series mostly up to 53 µM; note: nearly all actives have a fitted effect of over 50% in size
Sequence (P05177 whole entry, looked up): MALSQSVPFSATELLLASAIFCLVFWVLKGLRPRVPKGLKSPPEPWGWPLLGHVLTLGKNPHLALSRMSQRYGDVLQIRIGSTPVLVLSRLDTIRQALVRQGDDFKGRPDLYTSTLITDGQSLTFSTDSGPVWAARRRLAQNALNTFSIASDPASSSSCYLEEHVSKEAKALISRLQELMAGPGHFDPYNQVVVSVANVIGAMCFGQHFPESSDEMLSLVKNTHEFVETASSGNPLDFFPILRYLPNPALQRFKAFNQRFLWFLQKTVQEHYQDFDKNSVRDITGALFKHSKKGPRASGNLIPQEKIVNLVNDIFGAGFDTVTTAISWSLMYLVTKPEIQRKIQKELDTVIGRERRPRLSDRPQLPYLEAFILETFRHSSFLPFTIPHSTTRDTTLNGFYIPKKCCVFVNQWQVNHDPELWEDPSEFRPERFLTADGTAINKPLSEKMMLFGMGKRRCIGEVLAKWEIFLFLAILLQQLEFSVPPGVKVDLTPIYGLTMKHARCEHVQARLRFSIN
Description: National Center for Advancing Translational Sciences [NCATS]
U.S. Environmental Protection Agency [EPA]
National Institutes of Environmental Health Sciences [NIEHS]
National Toxicology Program [NTP]
U.S. Food and Drug Administration [FDA]
Cytochrome P450 (CYP) enzymes are membrane-bound hemeproteins that play a key role in metabolism of drugs and xenobiotics. Evaluation of the effect of chemicals on CYP isozymes is useful to minimize the adverse drug reactions and toxicities in drug development process. Tox21 chemicals were tested for their effect on CYP enzyme activities by using P450-Glo (TM) screening systems (Promega Corporation, Madison, WI). These systems provide a luminescent method containing proluciferin substrates and are converted to luciferin products by CYP isozymes. The luciferin products formed are detected with a luciferin detection reagent, and the amount of light produced is proportional to CYP activity. P450-Glo (TM) CYP1A2 screening system (Catalog. No. V9770) was used to detect the compounds that interfere in CYP1A2 activity. The positive control compound used for CYP1A2 assay is furafylline (Sigma-Aldrich, St. Louis, MO).
Tox21 Assay Protocol Summary:
Two ul of enzyme-substrate mix was dispensed into medium binding white/solid 1536-well plates (Greiner Bio-One North America Inc., Monroe, NC) using a BioRaptr Flying Reagent Dispenser (FRD, Beckman Coulter, Brea, CA). Compounds dissolved in DMSO and positive control (furafyllline) were transferred to the assay plates at 23 nl using a Pintool station (Wako, San Diego, CA). The assay plates were incubated at room temperature for 10 min. Then 2 ul of NADPH regeneration solution was added to each well of the assay plates using an FRD and incubated at room temperature for 1 h. The reaction was stopped by adding 4 ul of detection reagent using an FRD and after 20 min incubation at room temperature the luminescence signal was measured using a ViewLux plate reader (Perkin Elmer, Shelton, CT). Data were expressed as relative luminescence units.
Potency is the fitted concentration of half-maximal effect.

Row | Structure (SMILES) | Potency
1 | CCCCCOC(=O)CCC | inactive
2 | NCCS | inactive
3 | Nc1ccc(S(=O)(=O)Nc2ccc(Cl)nn2)cc1 | inactive
4 | O=C(OCC(COC(=O)c1cccnc1)(COC(=O)c1cccnc1)COC(=O)c1cccnc1)c1cccnc1 | inactive
5 | O=S(=O)(O)CCN1CCN(CCO)CC1 | inactive
6 | O=C(OCC(O)CO)c1ccccc1Nc1ccnc2c(C(F)(F)F)cccc12 (stereo not given) | 2.88 µM (active)
7 | O=C(NCCN1CCOCC1)c1ccc(Cl)cc1 | inactive
8 | CCCCCCCCSCC | inactive
9 | CCN1CCc2nc(N)oc2CC1 | inactive
10 | CC(C)(C)c1nnc(NS(=O)(=O)c2ccc(N)cc2)s1 | inactive
11 | CC(=C(CCOC(=O)C(C)C)SSC(CCOC(=O)C(C)C)=C(C)N(C=O)Cc1cnc(C)nc1N)N(C=O)Cc1cnc(C)nc1N | inactive
12 | Oc1ccccc1-c1nnco1 | 30.9 µM (active)
13 | COC(=O)c1ccccc1C(=O)c1ccc(OCCN2CCCCC2)cc1 | inactive
14 | C[C@H](CCC(=O)O)[C@H]1CC[C@H]2[C@@H]3C(=O)C[C@@H]4CC(=O)CC[C@]4(C)[C@H]3CC(=O)[C@]12C | inactive
15 | C[C@@H]1O[C@@H](O[C@@H]2[C@@H](O)[C@H](OCCc3ccc(O)c(O)c3)O[C@H](CO[C@@H]3O[C@H](CO)[C@@H](O)[C@H](O)[C@H]3O)[C@H]2OC(=O)/C=C/c2ccc(O)c(O)c2)[C@H](O)[C@H](O)[C@H]1O | inactive
16 | CC(=O)NCCCCCC(=O)O | inactive
17 | CCCCOCCOC(=O)COc1nc(Cl)c(Cl)cc1Cl | 39.9 µM (active)
18 | CCCCCCCC/C=C\CCCCCCCC(=O)OCCCC | inactive
19 | N[C@@H](COP(=O)(O)O)C(=O)O | inactive
20 | CCCC/C=C/C=C\C=O | inactive

Row | Structure (SMILES) | Potency
21 | CC/C=C\CC1=C(C)CCC1=O | 31.7 µM (active)
22 | Cc1c(I)c(=O)n(-c2ccccc2)n1C | inactive
23 | COC(=O)CCc1ccc(OCC(O)CNC(C)C)cc1 (stereo not given) | inactive
24 | CC(CO)c1ccccc1 (stereo not given) | inactive
25 | COc1ccc2nc(SCc3ncc(C)c(OC)c3C)[nH]c2c1 | 15.5 µM (active)
26 | C=C(C)C(=O)OCCOP(=O)(O)OCCOC(=O)C(=C)C | inactive
27 | CC(C)CCCCOC(=O)c1ccccc1C(=O)OCCCCC(C)C | 17.9 µM (active)
28 | CN(C)CCOCCO | inactive
29 | Oc1cn2c(n1)Nc1ccc(Cl)c(Cl)c1C2 | 2.81 µM (active)
30 | NC(CO)C(=O)NNCc1ccc(O)c(O)c1O (stereo not given) | inactive
31 | CCCCNC1CC(C)(C)NC(C)(C)C1 | inactive
32 | COc1ccc(Br)c(C)c1 | 32 µM (active)
33 | CCOC(=O)CC(=O)c1ccccc1 | 28.3 µM (active)
34 | CCCC(=O)C(C)=O | inactive
35 | O=C(O)c1ccc(Cl)cc1Cl | inactive
36 | CCCCOC(=O)c1ccccc1 | inactive
37 | C[C@@H](Oc1ccc(CNC(=O)c2cccnc2Oc2ccc3c(c2)OCO3)c(F)c1)C(=O)O | inactive
38 | C=CCCCCCCCCCCCC | inactive
39 | Cc1ccccc1OCC(O)CO (stereo not given) | 27.5 µM (active)
40 | COc1cc(N)ccc1C | 4.98 µM (active)
